Nrf2 ARE act: Nrf2 pathway activation. AREc32 ARE-luciferase reporter (MCF7-derived line), luminescence, 24 h. Potency, µM (highest dose often 46.1 µM), for inactives: top-dose activation, most hits filed as activators. actives 0.31% (n = 410,000); note: % of control where 0% means no effect; nearly all actives have a fitted effect of over 65% in size
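Cells of the AREc32 ARE-luciferase line are plated in OPTI-MEM containing 5% FBS and left overnight at 37 deg C. Compounds are pinned in, incubation continues 24 hr, and firefly luciferase signal is then measured.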
Nrf2 inh: Nrf2 pathway inhibition; A549 ARE-Fluc reporter, luciferase luminescence, 18-24 h; actives 2.1% (n = 360,000); Potency, µM (doses to about 46 µM), without a hit: at the top dose activity change, negative = inhibition, usual class: inhibitors; note: % is set by controls: 0 for no effect and ±100 for the full control effect; nearly all actives have a fitted effect of over 60% in size
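Nrf2 function is reported as luminescence of an ARE-controlled luciferase in A549 cells. Compounds were tested at several concentrations, and a CellTiter-Fluor read on the same wells flagged cytotoxicity.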
IDH1 R132H inh: blocks human mutant IDH1 R132H enzyme; O75874; IDH1-R132H enzyme, NADPH consumption, diaphorase/resazurin fluorescence; Potency, µM (doses to about 76.6 µM), for the others: at the top dose activity change, negative = inhibition, actives largely listed as inhibitors; actives 0.093% (n = 390,000); AID 602179; note: % is set by controls: 0 for no effect and ±100 for the full control effect; nearly all actives have a fitted effect of over 65% in size
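IDH1-R132H (0.5 ug/mL dispensed) in pH 7.5 Tris buffer was preincubated 30 min with compound, then given a substrate mix of 0.016 mM NADPH and 2 mM alpha-KG for 80 min at room temperature; remaining NADPH was read by diaphorase/resazurin fluorescence.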
ELG1 DNA repair: ELG1-dependent DNA repair inhibition | HEK293T ELG1-luciferase reporter, luminescence, 16 h; DNA damage induced by 5-fluorouridine | Potency, µM (highest dose often 46.1 µM), without a hit: at the highest dose activity change, negative = inhibition, usual class: inhibitors | actives 2.3% (n = 330,000) | AID 504467; note: % is set by controls: 0 for no effect and ±100 for the full control effect; nearly all actives have a fitted effect of over 55% in size
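Step one: seed 2,000 cells per well. Step two: pin-transfer compound or DMSO alongside 5-fluorouridine. Step three: incubate 16 hr, 37 °C, 5% CO2. Step four: add ONE-Glo, wait 30 min, read luminescence.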
A549 tox-1: A549 cytotoxicity, counter-screen for Nrf2 inhibitors; A549 ARE-Fluc cells, CellTiter-Fluor viability, 18-24 h; AID 504648; Potency, µM (top dose mostly 46 µM), inactives show top-dose activity change, negative = cytotoxicity, usual class: inhibitors; actives 0.16% (n = 390,000); note: % is set by controls: 0 for no effect and ±100 for the full control effect
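A549 ARE-Fluc cells in 5% FBS OPTI-MEM, 5000 cells/well, rested 2 h then exposed to compounds in concentration-response for 18-24 h at 37 °C. Viability by CellTiter-Fluor fluorescence (Ex 405/Em 525) after 30 min; luciferase luminescence (BugLite, 15 min, RT) read afterwards.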
FLuc enzyme inh: counter-screen for Nrf2 inhibitors: firefly luciferase enzyme inhibition; shares compounds with Nrf2 inh; purified firefly luciferase, luminescence inhibition; Potency, µM (titrated, usually from 57.5 µM), for inactives: at the top dose activity change, negative = inhibition, most hits filed as inhibitors; actives 4% (n = 1,400); note: % is set by controls: 0 for no effect and ±100 for the full control effect; nearly all actives have a fitted effect of over 65% in size
Target sequence (P08659 whole entry, looked up): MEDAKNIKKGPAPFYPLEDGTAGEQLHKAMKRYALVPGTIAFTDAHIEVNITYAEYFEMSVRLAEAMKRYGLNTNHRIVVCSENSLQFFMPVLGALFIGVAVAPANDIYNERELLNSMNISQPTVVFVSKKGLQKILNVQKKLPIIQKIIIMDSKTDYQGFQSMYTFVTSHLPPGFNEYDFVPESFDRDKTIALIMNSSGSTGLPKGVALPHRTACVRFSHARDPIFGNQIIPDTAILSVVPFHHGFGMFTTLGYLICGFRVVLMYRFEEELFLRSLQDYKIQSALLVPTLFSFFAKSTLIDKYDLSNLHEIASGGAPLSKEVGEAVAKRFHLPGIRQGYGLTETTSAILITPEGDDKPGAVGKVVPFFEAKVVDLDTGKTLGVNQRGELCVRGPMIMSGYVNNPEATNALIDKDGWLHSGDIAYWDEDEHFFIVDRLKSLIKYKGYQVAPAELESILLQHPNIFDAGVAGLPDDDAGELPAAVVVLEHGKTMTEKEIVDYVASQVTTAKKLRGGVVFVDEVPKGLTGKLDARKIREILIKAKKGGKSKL
A549 tox-2: A549 cytotoxicity, Nrf2 inhibitor counterscreen; Potency, µM (doses to about 46.1 µM), for the others: at the top dose activity change, negative = cytotoxicity, actives largely listed as inhibitors; AID 720523; shares compounds with Nrf2 inh; actives 2% (n = 1,400); A549 ARE-Fluc cells, cytotoxicity counterscreen;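 note: cells exposed to compounds for 18 to 24 hours; % is set by controls: 0 for no effect and ±100 for the full control effect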
Nrf2 ARE inh: reduces Nrf2 ARE reporter signal in A549 cells | shares compounds with Nrf2 inh | A549 ARE-firefly luciferase reporter, luminescence | Potency, µM (highest dose often 46.1 µM), for inactives: at the top dose activity change, negative = inhibition, usual class: inhibitors | actives 74% (n = 1,400); note: % is set by controls: 0 for no effect and ±100 for the full control effect; nearly all actives have a fitted effect of over 65% in size
* = called active by the depositor; ? = inconclusive; . = not tested or not shown; ! = not confirmed by another sample; [ ] = another dose, or the depositor's remark. Hits are enriched below; roughly 3.8% of the tested compounds scored in any of these assays. Calls come from the whole dose curve; as a rule, active = well fitted curve in the direction sought with a large enough effect; inconclusive = small, poorly fitted or top-dose-only effect, or another doubt; inactive = no such curve, though single readings can be large; an effect the other way counts as inactive or inconclusive. Potency is the fitted concentration of half-maximal effect.

SMILES | Nrf2 ARE act | Nrf2 inh | IDH1 R132H inh | ELG1 DNA repair | A549 tox-1 | FLuc enzyme inh | A549 tox-2 | Nrf2 ARE inh
CCOC(=O)c1[nH]c2ccc(Cl)cc2c1NC(=O)/C=C/c1ccc2c(c1)OCO2 | 0% | 5.2µM* | -1% | -2% | -23% | 0% | -27% | 4.1µM*
CCn1c(-c2cc(-c3ccc(OC(C)C)cc3)nc3ccccc23)n[nH]c1=S | 1% | 9% | 1% | ? | 2% | . | . | .
CCCCn1c(SCC(=O)Nc2ccc3c(c2)OCCO3)nnc1C(CC)N(C)C (stereo not drawn) | 0% | ? | -11% | 4% | 6% | . | . | .
Cc1cc(-c2ccc(S(=O)(=O)Nc3ccc(Br)c(C)c3)s2)on1 | -2% | -22% | 0% | . | -14% | . | . | .
Cc1ccc(S(=O)(=O)ON2C(=O)c3cccc4cccc(c34)C2=O)cc1 | 6% | -3% | 4% | 11% | 1% | . | . | .
O=C(Nc1nnc(-c2ccccc2SCc2ccccc2)s1)Nc1ccccc1F | 5% | 17% | 4% | 21% | -2% | . | . | .
Cc1cc(C)c(NC(=O)c2cc3c(=O)n4ccccc4nc3n2C)c(C)c1 | 0% | 7% | -7% | . | 1% | . | . | .
CCN(CC)S(=O)(=O)c1cccc(NC(=O)CNc2cccc(S(=O)(=O)N3CCOCC3)c2)c1 | 2% | 1.3µM* | -14% | ? | ? | 2% | -17% | 2.1µM*
CC(CC(=O)Nc1ccc(Cl)c(S(=O)(=O)N2CCOCC2)c1)c1ccccc1 (stereo not drawn) | 2% | 7.3µM* | 12% | 8.2µM* | -19% | -1% | -4% | 3.3µM*
COc1ccc(N2CCN(C3C(=O)c4ccccc4N3C(C)=O)CC2)cc1 (stereo not drawn) | 1% | 22% | 3% | . | 1% | . | . | .
COCCOC(=O)c1c(C)n(S(=O)(=O)c2ccc(C)cc2)c2ccc(NS(=O)(=O)c3ccc(C)cc3)cc12 | 0% | -8% | -13% | . | -3% | . | . | .
COCCn1c(SCC(=O)N2CC(C)OC(C)C2)nc2c([nH]c3ccccc32)c1=O (stereo not drawn) | 1% | -6% | -8% | -9% | 1% | . | . | .
COc1ccc(C(=O)N/N=C(\C)c2ccccn2)cc1OC | ? | 5.2µM* | 8% | ? | ? | -16% | -47% | .
c1ccc(CSc2nc3ccccc3[nH]2)cc1 | 2% | 25% | 1% | ? | 1% | . | . | .
CCCCCCCC(=O)OCC(=O)[C@@]1(O)CC[C@H]2[C@@H]3CCC4=CC(=O)CC[C@]4(C)[C@H]3[C@@H](O)C[C@@]21C | -1% | 0.46µM* | -5% | ? | -1% | 3% | -5% | 0.33µM*
CC(=O)C1CCC2C3CCC4=CC(=O)CCC4(C)C3(F)C(O)CC12C (stereo not drawn) | 0% | 0.92µM* | 8% | . | -3% | 2% | -1% | 2.1µM*
Cc1cccnc1CN1CCN(C(=O)c2cc(COc3ccc4ncccc4c3)on2)CC1 | 3% | 4.1µM* | -7% | ? | -16% | 0% | -2% | ?
CCN(CC)S(=O)(=O)c1cc(NC(=O)CNc2cccc(S(=O)(=O)N3CCCC3)c2)ccc1C | 3% | 5.2µM* | -29% | ? | -19% | 0% | -22% | 8.2µM*
COc1cc2c(NC3CCN(C(C)C)CC3)nc(N3CCCN(C)CC3)nc2cc1OCCCN(C)C | . | . | . | . | . | -1% | ? | 1.6µM*
Cn1cc(S(=O)(=O)N2CCCCCC2)cc1C(=O)N1CCN(c2cccc(C(F)(F)F)c2)CC1 | 0% | . | -4% | . | -9% | . | . | .
C/C(=N\NC(=O)c1cc(-c2cccs2)nc2ccccc12)c1ccccn1 | 5% | 2.1µM* | 1% | -17% | ? | 9.5µM* | -23% | 1.8µM*
CCN1/C(=C/C=C/c2sc3ccccc3[n+]2CC)Sc2ccccc21 | -1% | 1.3µM* | ? | ? | -5% | ? | 12µM* | 2.6µM*

Screening data from PubChem BioAssay.
